The record followed here is PubChem BioAssay (NCI).

Among the test systems are T-47D breast; BT-549 breast; MDA-MB-435 melanoma; SW-620 colon; MCF7 breast; HCT-116 colon; HCC-2998 colon; KM12 colon.
Common to all, as to assay: NCI-60 one-dose screen, 48 h (100 = growth as untreated, 0 = no growth, -100 = all killed)
Holding throughout (conditions): 10 µM unless noted

The panel holds about 83,000 compounds, 20% with a hit somewhere; the sample as a whole holds those more often.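 Plates (96-well) were seeded with cells, treated with compound at one concentration, and incubated for 48 hours before percent growth was determined.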 A number with no mark means an inactive call. Calls of active or inactive are those of the source. Rule for the calls: active = growth percent below 10; inactive = the rest.

As to `CC[n+]1ccc2c(c1)C(=O)c1nccc3c1c-2nc1ccccc13`, the growth was 8.59% (active) with T-47D breast; -82.7% (active) in the assay with BT-549 breast; 4.27% (active) with MDA-MB-435 melanoma; 5.32% (active) in the assay with SW-620 colon; -6.21% (active) with MCF7 breast; -27.8% (active) in the assay on HCT-116 colon. Moreover, the growth with HCC-2998 colon was -21% (active); in the assay on KM12 colon it was 8.87% (active).
For `O=C(O)c1cccc2c1-c1ccccc1C2=O`, the growth in the assay on T-47D breast was 93.1%; in the assay on BT-549 breast it was 85.8%; with MDA-MB-435 melanoma, 97.7%; in the assay with SW-620 colon, 95.7%; with MCF7 breast it was 92.3%; with HCT-116 colon, 92.6%. The growth in the assay with HCC-2998 colon was 99%; with KM12 colon, 97.9%.
Regarding `CC(=O)OCC(=O)C1CCC=CC1OC(C)=O` (stereo not given), the growth was 87.8% with T-47D breast; 103% with BT-549 breast; 98.3% in the assay with MDA-MB-435 melanoma; 111% in the assay with SW-620 colon; 105% in the assay with MCF7 breast; 100% in the assay on HCT-116 colon. Also, the growth in the assay with HCC-2998 colon was 102%; in the assay on KM12 colon it was 99.7%.
Turning to `CC(=O)O[C@H]1CC[C@]2(C)[C@H]3CC[C@@H]4[C@H]5[C@H](C(C)C)CC[C@]5(C(=O)OCC(CO)(CO)N=C(N)N)CC[C@@]4(C)[C@]3(C)CC[C@H]2C1(C)C`, the growth with T-47D breast was 44.6%; in the assay on BT-549 breast, 108%; in the assay with MDA-MB-435 melanoma, 22.6%; in the assay with SW-620 colon, -71.5% (active); with MCF7 breast, 4.01% (active); in the assay with HCT-116 colon it was -76.1% (active). Moreover, the values for the growth with HCC-2998 colon and in the assay with KM12 colon were -60.9% (active) and 17.4%, respectively.
In the case of `O=S(=O)(Nc1ccc(Cl)cc1Cl)c1ccc(-c2cnc(C3CC3)o2)cc1`, the growth in the assay on T-47D breast is 33.9%; with BT-549 breast it was 47%; in the assay with MDA-MB-435 melanoma it was -5.62% (active); with SW-620 colon, 21%; with MCF7 breast, 15.3%; in the assay with HCT-116 colon, 24.9%. In addition, the figures for the growth in the assay with HCC-2998 colon and in the assay with KM12 colon were 39.3% and 33.3%, respectively.
Take `O=C(Nc1ccc(F)cc1)Nc1ccc(CCO)cc1`: the growth in the assay on T-47D breast was 104%; in the assay on BT-549 breast it was 108%; in the assay with MDA-MB-435 melanoma, 97.4%; in the assay with SW-620 colon, 108%; in the assay with MCF7 breast it was 109%; in the assay on HCT-116 colon, 94.7%. In addition, the growth in the assay with HCC-2998 colon and in the assay on KM12 colon was 108% throughout.
For `O=C1/C(=C/c2ccc(F)cc2)CN(C(=O)CCN2CCC(=NO)CC2)C/C1=C\c1ccc(F)cc1`, the growth was -18.9% (active) in the assay with T-47D breast; -26.6% (active) with BT-549 breast; -49.9% (active) in the assay on MDA-MB-435 melanoma; -56.5% (active) with SW-620 colon; -48.6% (active) in the assay on MCF7 breast; -65.6% (active) with HCT-116 colon. Moreover, the values for the growth in the assay with HCC-2998 colon and in the assay on KM12 colon were -83.3% (active) and -77.2% (active), respectively.
On to `CC(=O)OCC1OC(OC2=C(CC=C(Cl)Cl)C(=O)c3ccccc3C2=O)C(OC(C)=O)C(OC(C)=O)C1OC(C)=O` (stereo not given), for which the growth was -18.2% (active) in the assay with T-47D breast; 71.2% in the assay with BT-549 breast; 89.9% with MDA-MB-435 melanoma; 22.9% in the assay with SW-620 colon; 19.9% in the assay on MCF7 breast; 31.6% with HCT-116 colon. Besides, the growth was 102% in the assay with HCC-2998 colon and 82.2% with KM12 colon.
Consider `C[C@@H]1CC[C@@H]2[C@@H]1[C@H](OC(=O)/C=C/c1ccccc1)[C@]1(C3CCCCC3)C[C@@H](OC(=O)CO)[C@@]2(C)O1`, for which the growth was 42.8% in the assay with T-47D breast; 0.688% (active) in the assay with BT-549 breast; 87.9% with MDA-MB-435 melanoma; 77.6% in the assay with SW-620 colon; 38.3% with MCF7 breast; 52% with HCT-116 colon. Also, the values for the growth in the assay with HCC-2998 colon and in the assay with KM12 colon were 78% and 69.1%, respectively.
In the case of `O=C(CN1CCOCC1)Nc1ccc(Cn2nnc3c2C(=O)c2nnn(Cc4ccc(NC(=O)CN5CCOCC5)cc4)c2C3=O)cc1`, the growth in the assay with T-47D breast was -26.5% (active); with BT-549 breast it was -95.6% (active); in the assay with MDA-MB-435 melanoma it was -77.1% (active); with SW-620 colon it was 4.23% (active); with MCF7 breast, -62% (active); in the assay on HCT-116 colon it was -75.1% (active). In addition, the figures for the growth in the assay on HCC-2998 colon and in the assay with KM12 colon were -42% (active) and 6.44% (active), respectively.
Take `O=C(CN1CCN(c2cc3c(cc2F)c(=O)c(C(=O)O)cn3C2CC2)CC1)Nc1nc(-c2ccc(Cl)cc2)cs1`: the growth is 40.2% with T-47D breast; 26.3% with BT-549 breast; 25.2% with MDA-MB-435 melanoma; 26.2% in the assay with SW-620 colon; 23.5% in the assay with MCF7 breast; 13.7% in the assay on HCT-116 colon. Moreover, the growth is 29.8% in the assay with HCC-2998 colon and 21.8% in the assay with KM12 colon.
Consider `O=[N+]([O-])c1cccc(-c2nc3sccn3c2-c2ccnc(NCCCNS(=O)(=O)c3ccc(Br)cc3)n2)c1`, for which the growth with T-47D breast is 1.8% (active); in the assay with BT-549 breast it was 38%; in the assay with MDA-MB-435 melanoma, 46.6%; in the assay with SW-620 colon it was 98.1%; with MCF7 breast, 34%; with HCT-116 colon, 56.9%. Besides, the growth in the assay with HCC-2998 colon was 102%; in the assay with KM12 colon, 40.5%.
As for `O=C1/C(=C/c2ccc(Cl)c(Cl)c2)CN(C(=O)CCN2CCC(=NO)CC2)C/C1=C\c1ccc(Cl)c(Cl)c1`, the growth with T-47D breast was -79.9% (active); in the assay with BT-549 breast it was -87.9% (active); in the assay on MDA-MB-435 melanoma, -93.8% (active); in the assay with SW-620 colon, -62.9% (active); in the assay with MCF7 breast, -53.8% (active); in the assay with HCT-116 colon it was -47.1% (active). In addition, the growth is -77.1% (active) with HCC-2998 colon and -80.9% (active) with KM12 colon.
Take `O=C(/C=C\c1cccc([N+](=O)[O-])c1)c1ccccc1`: the growth was -5.11% (active) in the assay with T-47D breast; 90.1% in the assay with BT-549 breast; 65.7% in the assay on MDA-MB-435 melanoma; -30.1% (active) with SW-620 colon; -9.56% (active) in the assay with MCF7 breast; -68.3% (active) with HCT-116 colon. The growth is 10.9% in the assay with HCC-2998 colon and -49.7% (active) in the assay on KM12 colon.
For `Cc1ccc(N)cc1F`, the growth in the assay on T-47D breast was 184%; in the assay on BT-549 breast, 116%; with MDA-MB-435 melanoma, 100%; in the assay on SW-620 colon, 107%; in the assay with MCF7 breast, 94.2%; with HCT-116 colon, 86.8%. Besides, the growth is 106% in the assay on HCC-2998 colon and 99.7% in the assay with KM12 colon.
